Assay outcomes from PubChem BioAssay.
Vaccinia mCherry: qHTS for Stage-Specific Inhibitors of Vaccinia Orthopoxvirus: mCherry Reporter Primary qHTS | Potency, µM (top dose mostly 36.5 µM), inactives show top-dose activity change, negative = inhibition, usual class: inhibitors | AID 720579, 2013 | Vaccinia virus mCherry reporter infection, fluorescence | 310,000 compounds, 0.63% hits; calls by dose curve; tested in A549 cells; further: potency means the concentration at half of the fitted maximal effect; nearly all actives have a fitted effect of over 35% in size
HCV inh: qHTS Assay for Inhibitors of Hepatitis C Virus (HCV); AID 651820, 2012; Huh7.5.1 HCVcc-Cre infection, luciferase reporter, 44 h; Potency, µM (series often up to 41.8 µM), inactives show at the highest dose activity change, negative = inhibition, most hits filed as inhibitors; 340,000 compounds, 3.4% hits; active means well fitted inhibition curve with a large enough effect; inconclusive means small, poorly fitted or top-dose-only effect, or another doubt; inactive means no such curve, though single readings can be large or run the other way; further: potency means the concentration at half of the fitted maximal effect
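Antiviral activity was scored by luciferase reporter output from cells infected with HCVcc-Cre (~0.5 moi) in presence of compound, 44 h infection period, cells seeded 1,000/well 4 h prior.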
HCMV antiviral: qHTS Assay for inhibitors of the human cytomegalovirus (HCMV); HFF cells, HCMV-luciferase reporter, 72 h; stronger effect = lower value; activity change, negative = inhibition, % at 57.5 µM; 410,000 compounds, 4.5% hits; AID 1259415, 2018; in the data active means activity change below about -60%; inconclusive means no clear call, values can overlap the other calls; inactive means above about -39%
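Steps: HFFs plated, 16 h 37C; compounds added; HCMV-luciferase added to MOI 1 PFU/cell; 72 h 37C; OneGlo reagent, 5 min room temperature; luminescence read, normalized to controls.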
FMDV antiviral: High Throughput Screening for Foot and Mouth Disease Virus Antivirals. FMDV antiviral cell-based qHTS. 410,000 compounds, 1.2% hits. Potency, µM (titrated, usually from 57.9 µM), for the others: at the highest dose activity change, negative = inhibition, usual class: inhibitors; calls by dose curve; tested in HEK293T cells; further: read-out not given here; potency means the concentration at half of the fitted maximal effect; nearly all actives have a fitted effect of over 45% in size
Vaccinia Venus: qHTS for Stage-Specific Inhibitors of Vaccinia Orthopoxvirus: Venus Reporter Primary qHTS; AID 720580, 2013; 330,000 compounds, 0.46% hits; Vaccinia virus Venus reporter expression, fluorescence; Potency, µM (titrated, usually from 36.5 µM), without a hit: at the top dose activity change, negative = inhibition, hits mostly inhibitors; calls by dose curve; tested in A549 cells; further: potency means the concentration at half of the fitted maximal effect; nearly all actives have a fitted effect of over 30% in size
Starred values were filed as active, the others as inactive; i = inactive; u = inconclusive; x = not tested or not shown; ! = a repeat was not active; [ ] = remark or other dose. A selection: hits, their analogues and other compounds. The true share with any hit is near 7.3%. On the % scale 0 is the no-effect control and ±100 the full control effect.

SMILES	Vaccinia mCherry	HCV inh	HCMV antiviral	FMDV antiviral	Vaccinia Venus
NS(=O)(=O)c1ccc(CCNc2nn3c(-c4ccc(F)c(Cl)c4)cnc3s2)cc1	10%	x	-75*	u	-21%
Cc1cccc(Nc2c3c(nc4ccccc24)CCC3)c1	-18%	u	-34	u	-20%
COc1ccc(NC(=O)C2CCC(=O)N2C(=O)OCc2ccccc2)cc1 (centres undefined)	i	12%	-35	7%	-13%
CCCCSCCCNC(=O)C1CCC(CNS(=O)(=O)c2c(C)cc(C)cc2C)CC1 (centres undefined)	4%	x	105	5%	-3%
COc1ccc2c(c1)OC[C@H]1[C@H]2N2C(=O)CN(Cc3ccc(Cl)cc3)C(=O)[C@@]2(C)[C@H]1c1ccccc1	u	11µM*	4	-19%	-26%
Cc1ccc(-n2c(SCc3cn4ccsc4n3)nc3ccccc3c2=O)cc1	-26%[1.46 µM]	10µM*	-65*	-10%	u
CN(Cc1ccccc1)C(=O)c1cccc(NC(=O)Cc2cccc(NC(=O)C3CCN(C(=O)C4CC4)CC3)c2)c1	-15%	u	4	1%	-4%
C[n+]1cc2c3c(ccc2c2ccc4cc5c(cc4c21)OCO5)OCO3	11µM*	x	-98*	25µM*	10µM*
Cc1ccc(-n2c(C)cc(C(=O)COC(=O)c3c(C)noc3C)c2C)cc1	x	0.32µM*	-29	-15%	x
CC1CN=C(Nc2cccc3ccccc23)S1 (centres undefined)	x	-1%	7	42%	-21%
CCc1c(C)sc2c1CCN(Cc1ccccc1C#N)C2c1ccccc1 (centres undefined)	-19%	x	-8	-6%	-6%
CCOC(=O)c1ccc(N2C(=O)c3[nH]nc(-c4ccc(OCC)cc4)c3C2c2cccs2)cc1 (centres undefined)	u	x	-65*	u	u
Cc1ccc(CN2C(=O)c3ccccc3NC2c2cc(Br)ccc2O)cc1 (centres undefined)	u	-16%	-79*	-9%	-15%
Cc1ccc2c(=O)c(C(=O)c3ccccc3)cn(CC(=O)Nc3ccc4c(c3)OCCO4)c2n1	-8%	x	4	-13%	-10%
Cc1ccc(NC(=O)Cn2c(=O)n(-c3ccc(CC(=O)NCC4CCCO4)cc3)c(=O)c3ccccc32)cc1 (centres undefined)	-8%	x	1	-1%	-2%
CCCCCCCn1c2c(c(=N)c3c1CCC3)CCCC2	u	4.5µM*	-95*	3.2µM*	u
CCCC(=O)NC(c1ccccc1)c1ccc2cccnc2c1O (centres undefined)	u	2.8µM*	-102*	-16%	u
CC(C)Cc1ccc(C(C)C(=O)Nc2nccs2)cc1 (centres undefined)	-15%	2%	-17	x	-10%
Cc1onc(-c2c(Cl)cccc2Cl)c1C(=O)N/N=C(\N)COc1ccc(Cl)cc1	x	2.8µM*	-78*	u	x
CC1(C)CC2CC(C)(CN2S(=O)(=O)c2ccc(C(=O)Nc3ccc(S(=O)(=O)N4CCOCC4)cc3)cc2)C1 (centres undefined)	i	u	-90*	-17%	-15%
Cc1ccc(S(=O)(=O)N2CCN(CCOc3ccccc3)CC2)cc1	i	-15%	-31	-28%	-8%
O=C(Cc1cccc(NC(=O)C2CCCN(C(=O)CCc3ccccc3)C2)c1)Nc1cccc(C(=O)N2CCCCC2)c1 (centres undefined)	i	4.5µM*	-29	u	0%
CCn1c(SCC(=O)Nc2cc3oc4ccccc4c3cc2OC)nnc1-c1cccs1	-8%	10µM*	-19	x	-20%
Cc1ccc(O)c(NC(=O)CSc2n[nH]c(-c3ccccc3)n2)c1	x	11µM*	-83*	u	x
O=S(=O)(NCCSc1nnnn1-c1ccccc1)c1cccs1	x	u	-81*	5%	u
SMILES	Vaccinia mCherry	HCV inh	HCMV antiviral	FMDV antiviral	Vaccinia Venus
O=C(/C=C/c1cccc([N+](=O)[O-])c1)c1ccco1	x	18%	1	-25%	x
COc1cccc2c1C(=O)C=C(C)C2=O	9%	u	-33	u	316%
CCc1ccc(-c2nc(CN3CCC(C(=O)NCc4ccc(F)cc4)CC3)c(C)o2)cc1	x	18µM*	-17	-23%	x
O=C(COc1ccccc1)Nc1ccc(OC(F)(F)C(F)F)c(NC(=O)COc2ccccc2)c1	x	u	58	-8%	x
CCCCNC(=O)CCn1nc(-c2ccc(C)cc2)c2ccccc2c1=O	x	-17%	-72*	2%	x
C1CCC(NC2=NCCO2)CC1	-29%	x	-33	0%	u
N#Cc1ccc(S(=O)(=O)N[C@H]2CC[C@@]34CCCN3C(=O)CCC[C@H]4[C@H]2Cc2ccccc2)cc1	x	x	-35	x	x
CCCNC(=O)COC(=O)c1ccc(OCC(=O)Nc2ccccc2OC)c(OC)c1	1%	0%	18	-5%	-6%
COc1cc(C(=O)Nc2cccc(NC(=O)c3ccccc3)c2)cc(OC)c1OC	x	u	15	-3%	x
COc1ccc(-c2nc3cnc(N4CCN(C)CC4)nc3n(Cc3ccc(F)cc3)c2=O)cc1	x	x	x	-13%	x
Cc1ccc(SCC(=O)NCCc2ccc(F)cc2)cc1	x	7%	27	27%	x
Cc1cccc(C)c1-n1nnnc1C(c1ccnc2ccccc12)N(CCN(C)C)Cc1ccccc1 (centres undefined)	-20%	x	11	u	-21%
Cc1ccc(Cn2ncc3c(NN)ncnc32)cc1	-9%	u	-86*	6%	-3%
COc1ccc(CN2CCN(S(=O)(=O)c3ccc(C)cc3)CC2)cc1Br	x	32µM*	-8	-15%	x
Cc1c(Cl)cccc1N=C1NC(=O)CS1	-25%	x	74	0%	-14%
Cc1cc(=O)n(Cc2ccc(F)cc2Cl)c2c1c(C)nn2C	-16%	x	-5	-24%	-1%
CCS(=O)(=O)c1nc(S(=O)(=O)c2ccc(C)cc2)c(N2CCCC2)s1	0%[7.34 µM]	-27%	-30	20%	0%[7.34 µM]
COc1ccc(CNC(=O)/C=C/c2ccco2)cc1OC	i	19%	-89*	-8%	-4%
COc1ccccc1NC(=O)C1CCC(CNS(=O)(=O)c2ccc3c(c2)CC(C)N3C(C)=O)CC1 (centres undefined)	-28%	x	-31	32µM*	-26%
COc1ccc(CNC(=O)c2csc(N3CCN(CCc4ccccc4)C3=O)n2)cc1OC	x	x	-86*	x	x
CC(O)COCC1OC2OC3C(COCC(C)O)OC(OC4C(COCC(C)O)OC(OC5C(COCC(C)O)OC(OC6C(COCC(C)O)OC(OC7C(COCC(C)O)OC(OC8C(COCC(C)O)OC(OC1C(OCC(C)O)C2OCC(C)O)C(OCC(C)O)C8OCC(C)O)C(OCC(C)O)C7OCC(C)O)C(OCC(C)O)C6OCC(C)O)C(OCC(C)O)C5OCC(C)O)C(OCC(C)O)C4OCC(C)O)C(OCC(C)O)C3OCC(C)O (centres undefined)	-13%	x	x	x	-15%
CCOC(=O)C1=C(CN2CCN(c3ccc(OC)cc3)CC2)NC(=O)NC1c1ccc(Cl)cc1 (centres undefined)	-15%	x	u	0%	-9%
CCOc1ccc(NCc2cccn2-c2nnc(N3CCC(C(=O)NCCCN4CCCCC4C)CC3)s2)cc1 (centres undefined)	x	u	-66*	-13%	x
Cc1ccc(N(C(=O)CNC(=O)c2ccco2)C(C(=O)NCC2CCCO2)c2ccccc2)cc1C (centres undefined)	-21%	5%	-67*	-15%	-23%
c1ccc(-c2cc3ccccc3nc2N2CCCC2)cc1	x	u	-61*	-22%	-13%
Cc1ccsc1C(=O)Nc1ccc(OCc2ccccc2)cc1	-12%	-4%	36	30%	-3%
COc1cccc(OC)c1OCC(C)CNCC1CCCO1 (centres undefined)	u	1µM*	62	x	u
